Source: PubChem
Compounds with a hit are over-represented: about 4.1% of the library has one in this group of screens.
hcDAF12 agonist – activates DAF-12 receptor from parasite H. contortus. HEK293 hcDAF-12 lit1-tk-luc reporter, luminescence; 0% DMSO, 100% Δ7-dafachronic acid. activation, % at 6.8 µM. 370,000 tested, 1.4% active. AID 652067;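 active = activation above the mean of all tested compounds plus 3 SD, cut at about 5.5% in these data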;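 note: 100% = response to 3 µM Δ7-dafachronic acid high control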
hgDAF-12 ag – hgDAF-12 agonism, primary luciferase screen; HEK293 GAL4-hgDAF12 UAS-luciferase reporter, agonist luminescence; normalized to butyrate control; activation, % at 6.8 µM; 370,000 tested, 1.8% active;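 active = activation above a cutoff set at the mean of all screened compounds plus 3 SD, cut at about 10% in these data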;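 note: 0% = DMSO wells and 100% = sodium butyrate wells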
DAX1 inh-1 – inhibitors of human orphan nuclear receptor DAX1 (NR0B1); AID 504766; 340,000 tested, 0.99% active; HEK293 Gal4-DAX1 luciferase reporter, luminescence; inhibition, % at 6.75 µM;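 active = inhibition above the mean over all tested compounds plus 3 SD, cut at about 4.2% in these data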;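 note: 0% = DAX1-transfected cells with DMSO and 100% = empty-vector control cells with DMSO; inhibition shows as a rise in luminescence from relieved DAX1 repression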
Target sequence (P51843 207-470 limits assumed): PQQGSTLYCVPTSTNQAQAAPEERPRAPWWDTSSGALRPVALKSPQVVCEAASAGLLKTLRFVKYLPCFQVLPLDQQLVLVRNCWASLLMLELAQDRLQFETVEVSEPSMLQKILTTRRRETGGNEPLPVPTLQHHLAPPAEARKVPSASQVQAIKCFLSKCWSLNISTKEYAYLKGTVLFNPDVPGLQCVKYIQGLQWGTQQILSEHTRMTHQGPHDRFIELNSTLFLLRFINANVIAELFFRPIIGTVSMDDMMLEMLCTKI
DAX1 inh-2 – blocks DAX1 repression of SF-1 activated StAR promoter; inhibition, % at 6.8 µM; 370,000 tested, 1.1% active; AID 652010; HEK293T StAR-luciferase reporter, SF-1/DAX-1 repression relief;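 active = inhibition above the mean over all tested compounds plus 3 SD, cut at about 3.6% in these data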;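 note: 0% = DAX-1 cells with DMSO and 100% = cells lacking DAX-1 with DMSO; higher inhibition means more luminescence from relief of DAX-1 repression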
ssDAF-12 act – S. stercoralis DAF-12 activation, primary screen | 370,000 tested, 1% active | activation, % at 6.8 µM | AID 652126 | HEK293 ssDAF-12/GRIP1 lit1-tk-luc reporter, luminescence; % of 3 µM dafachronic acid response;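 active = activation above the mean over all tested compounds plus 3 SD, cut at about 0.9% in these data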;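 note: 0% = DMSO-only wells and 100% = 3 µM delta7-dafachronic acid wells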
hgDAF12 ag – confirmation of H. glycines DAF-12 agonists | 3,300 tested, 80% active | HEK293 GAL4-hgDAF12 luciferase reporter, agonist mode; percent of butyrate response | AID 743050 | activation, % at 6.8 µM | shares compounds with hgDAF-12 ag;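 active = mean activation over triplicate wells above the hit cutoff derived from the earlier primary screen, cut at about 11% in these data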;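 note: 0% = DMSO low control and 100% = 2 mM sodium butyrate high control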
LXR ag 2 – LXR-beta agonism as DAF-12 counter-screen; shares compounds with hgDAF-12 ag; HEK293 Gal4-LXR luciferase reporter, 24 h; activation, % at 6.8 µM; 3,300 tested, under 10 active;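 active = mean activation of the triplicate above a set limit carried over from the primary screen, none filed active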
The depositor's hits bear a star; . = no result given.

SMILES	hcDAF12 agonist	hgDAF-12 ag	DAX1 inh-1	DAX1 inh-2	ssDAF-12 act	hgDAF12 ag	LXR ag 2
O=C(NCc1ccccc1)[C@@H]1CCCN1C(=O)[C@H]1CCCN1C(=O)c1c(F)cccc1F	1.2	-0.1	.	-0.9	-1.4	.	.
O=C(Nc1cccc(Cl)c1)c1ccc(OC(=S)N2CCOCC2)cc1	1.3	19.2*	-1.6	1.3	-0.8	6.6	0.3
COc1ccc2c(c1)N[C@@](CCNC=O)(c1[nH]c3ccccc3c1CCNC=O)C2=O	3.8	-2.3	.	.	-0.7	.	.
Clc1ccccc1-c1nnc(-c2ccccc2Cl)o1	4.9	14.8*	1.8	3.5	-0.6	17.2*	0.6
Cc1c(/C=C/C(=O)c2ccc(O)cc2)cnn1C	3.8	16.9*	4.2	1.7	0.5	9.1	0.4
O=S(=O)(NCc1ccccc1)c1cc(Br)ccc1Br	-1.9	-0.3	.	-0.9	-1.9	.	.
O=S1(=O)C=CCN1Cc1cn(Cc2cccc(C(F)(F)F)c2)nn1	-0.9	4.8	.	1.2	-0.9	.	.
CCCCCCCCS(=O)CCC(=O)O (stereo unspecified)	0.7	0.5	0.6	0.7	-0.1	.	.
Cc1ccc(/C=N/NC(=O)c2ccccn2)s1	3.7	15.3*	1.2	3.2	-0.2	14.0*	0.6
CCN(CC)c1ccc(C=N/C(C#N)=C(\N)C#N)cc1	3.5	15.2*	1.1	1.1	-0.9	9.7	0.3
CCOC(=O)c1sc(NC(=O)Nc2ccc(F)cc2)nc1C	4.2	17.3*	2.0	3.7*	-0.5	22.6*	1.0
CCOc1ccc(-c2cc(C(=O)NN=C3CCN(C)CC3)[nH]n2)cc1	6.0*	13.3*	0.1	3.2	1.1*	3.1	0.0
CCCC(=O)Nc1ccc(C(=O)COC(=O)C2CC2)cc1	0.1	4.1	0.4	2.0	-0.9	.	.
O=C(Nc1cccc(O)c1)c1ccc(C(F)(F)F)cc1	3.6	13.6*	1.7	2.1	0.3	13.3*	0.7
CCOC(=O)c1sc(NC(=O)c2ccc(C)s2)cc1C	3.5	9.0	1.2	2.6	0.5	.	.
Cc1cc(C(=O)Nc2ccc3c(c2)OCCO3)ccc1[N+](=O)[O-]	5.1	18.2*	-3.8	2.8	0.7	12.1*	1.0
Cc1csc(NC(=S)NC(=O)c2ccccc2)n1	4.8	15.7*	2.9	1.4	0.2	15.5*	0.6
Cc1cnc(NC(=O)CN2C(=O)C3CC=CCC3C2=O)s1 (stereo unspecified)	-1.4	1.8	3.7	0.5	-1.0	.	.
O=C(O)c1ccc(NC(=O)C2C3CCC(O3)C2C(=O)O)cc1 (stereo unspecified)	6.0*	14.0*	1.1	0.9	1.4*	3.1	0.0
C#Cc1cccc(OCC(C)CN2CCC(C(O)(c3ccccc3)c3ccccc3)CC2)c1 (stereo unspecified)	-2.8	1.1	.	0.1	-1.7	.	.
COc1ccc(CN2CCC(CNC(=O)NCc3ccccc3)CC2)cc1	-1.5	-1.4	.	1.4	-1.2	.	.
C/C(=N\NC(=O)c1cccs1)c1ccc2c(c1)OCO2	5.3	19.6*	.	3.0	0.0	7.9	0.2
O=C(CCc1ccccc1)N[C@H]1/C(=N/O)CCC[C@]12C(=O)N(Cc1ccccc1)c1ccccc12	-2.6	1.6	.	-1.3	-1.5	.	.
C=C(C)CSc1nc2ncccc2[nH]1	-1.2	-1.6	1.3	0.1	-1.4	.	.
O=C(CC1CCCCC1)Nc1nc2ccccc2s1	4.5	13.6*	2.9	2.4	-0.8	16.8*	0.7
COc1ccc(C(=O)Nc2nnc(Cc3ccc(OC)c(OC)c3)s2)c(OC)c1	-2.3	0.4	-1.1	-1.7	-1.6	.	.
O=C(NC1CCCCN(Cc2cccc(C(F)(F)F)c2)C1=O)c1cccc([N+](=O)[O-])c1 (stereo unspecified)	-1.1	-1.4	.	-0.9	-1.7	.	.
O=C(Nc1ccc2ccccc2c1)c1cc(F)c(F)cc1Cl	0.1	10.1	3.6	2.9	0.5	.	.
Nc1ccccc1NC(=O)NC(=O)c1ccccc1	1.4	15.9*	4.6*	2.0	2.0*	15.9*	0.5
